According to PubChem BioAssay (NCI):
About 83,000 compounds went through this panel and 20% of them were active in at least one assay; those are over-represented in the sample as a whole.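 48-hour exposure, single concentration, 96-well plates; percent growth endpoint where 0 means no net growth. Active: below 10.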 The source made the active and inactive calls.

These compounds were tested on NCI-H23 lung (assay: NCI-60 one-dose screen, 48 h (100 = growth as untreated, 0 = no growth, -100 = all killed)). Conditions: 10 µM unless noted.

| SMILES | growth |
| --- | --- |
| C=CC(=O)Nc1cccc(-c2nc(SC)nc(NCc3ccccc3)c2C#N)c1 | 61.1% (inactive) |
| COC(=O)c1ccc2oc(NC(=O)c3ccc(Nc4ccc([N+](=O)[O-])cc4C)c([N+](=O)[O-])c3)nc2c1 | 95.9% (inactive) |
| COc1cc(/C=C/c2cc(/C=C/c3ccc(O)c(OC)c3)n(-c3c(Cl)cccc3Cl)c(=O)n2)ccc1O | 29% (inactive) |
| CSc1nc(Nc2cccc(NC(=O)CCl)c2)c(C#N)c(-c2cccc([N+](=O)[O-])c2)n1 | 40.3% (inactive) |
| CC(C)(C)N1CCC1CN (stereo not drawn) | 104% (inactive) |
| Cc1ccc(NC(=O)/C=C/c2ccccc2)c(C(N)=O)c1 | 58.6% (inactive) |
| COc1ccc(-n2nc(C)c3c(Nc4ccc(NC(=O)Nc5cccc(C(F)(F)F)c5)cc4)ncnc32)cc1 | 9.95% (active) |
| O=C1OCC2=C1C(c1ccncc1)c1cc3c(cc1N2CCO)OCO3 (stereo not drawn) | 99.6% (inactive) |
| C#Cc1cccc(NC(=O)c2ccccc2NC(=O)C=C)c1 | 97.1% [8.25 µM] (inactive) |
| CCOc1cc2ncc(C#N)c(Nc3ccc(F)c(Cl)c3)c2cc1NC(=O)CC1CCSS1 (stereo not drawn) | -50.6% (active) |
| CN(Cc1cc(Cl)cc(Cl)c1O)Cc1cc(Cl)cc(Cl)c1O | 76.9% (inactive) |
| CC(=O)O[C@H]1[C@@H]2OC(=O)C(CSc3ccccc3)[C@@H]2C[C@H]2O[C@]2(C)CC/C=C(\C)CCC[C@@H]1C (stereo partly drawn) | 53.1% (inactive) |
| COc1ccc(/C=N/C2=C(C#N)C(c3ccc(N(C)C)cc3)c3ccc4ccccc4c3O2)cc1 (stereo not drawn) | 79.2% (inactive) |
| C[n+]1ccccc1/C=C/c1ccc2cccc(O)c2n1 | 103% (inactive) |
| Cc1nn(-c2ccc(F)cc2)c2ncnc(Oc3ccc(NC(=O)Nc4ccc(Cl)c(C(F)(F)F)c4)cc3)c12 | 96.7% (inactive) |
| COc1ccc(C(=O)c2sc3nc(C)cc(C)c3c2N)cc1OC | 74.3% (inactive) |
| C=CC(=O)Nc1cccc(-c2nc(SC)nc(Nc3ccccc3OC)c2C#N)c1 | 55.5% (inactive) |
| Nc1nc2ncc(CCNc3ccc(C(=O)O)cc3)nc2c(=O)[nH]1 | 108% (inactive) |
| CCCSc1ccc2nc(NC(=O)OC)[nH]c2c1 | 24% (inactive) |

| SMILES | growth |
| --- | --- |
| CCCc1cc(=O)n2c(C(=O)Nc3ccc(F)cc3)c(C(=O)Nc3ccc(F)cc3)sc2n1 | 81.9% [30 µM] (inactive) |
| O=C(/C=C/c1ccccc1)c1ccc(O)c(CN2CCN(c3cc4c(cc3F)c(=O)c(C(=O)O)cn4C3CC3)CC2)c1 | 34.4% (inactive) |
| CCOC(=O)c1sc2nc(-c3cccc(OC)c3)nc(N3CCOCC3)c2c1C | 93.5% (inactive) |
| CCCCCCCCCCCCC[N+](C)(C)Cc1ccccc1 | -22.8% (active) |
| CCCOc1ccc2nc(NC(=O)OC)[nH]c2c1 | 21.9% (inactive) |
| Nc1n[nH]c2ccc([C@@H]3Nc4ccc5cn[nH]c5c4[C@H]4C5CCC(C5)[C@@H]34)cc12 (stereo partly drawn) | 43.5% (inactive) |
| O=c1nc2oc3ccc4ccccc4c3cc-2s1 | 45.5% (inactive) |
| COC(=O)c1cccc(NC(=O)c2ccc(-c3cccc(N)c3)o2)c1 | 97.5% (inactive) |
| CCOC(=O)c1c(C)oc2ncnc(N3CCN(C(=S)Nc4ccccc4)CC3)c12 | 90.8% (inactive) |
| CCCCN(CCCC)CCCn1c(-c2ccccc2)ccc1-c1ccccc1 | 52.9% (inactive) |
| CN1CCN(CCCOc2cccc3nc(Nc4ccc(Cl)c(F)c4)ccc23)CC1 | 63.3% (inactive) |
| COc1cccc(/C=N/NC(=O)c2ccccc2Nc2ccnc(C(F)(F)F)c2)c1O | 30.8% (inactive) |
| COc1cc2nc(N3CCCC3)nc(NCc3ccccc3)c2cc1OC | 82.3% (inactive) |
| COc1cc2c(cc1-c1c(C)noc1C)ncc1nc(-c3ccccn3)n([C@H](C)COC(F)F)c12 | 61.1% (inactive) |
| COc1cccc(-c2nc3sccn3c2-c2ccnc(NCCCNS(=O)(=O)c3c(Cl)cccc3Cl)c2)c1 | 60.3% (inactive) |
| N#Cc1c(-c2ccc(Cl)cc2)nc(NN=Cc2ccco2)nc1N1CCOCC1 | 70.8% (inactive) |
| O=C(Nc1cccc2[nH]c(C(F)(F)F)nc12)c1ccc(-n2cnnn2)cc1 | 82.1% (inactive) |
| CC1CCNC(C)C1 (stereo not drawn) | 104% (inactive) |
| CCN(CC)c1ccc(-c2cc(-c3cc(OC)c(OC)c(OC)c3)nc(N3CCOCC3)c2C#N)cc1 | 56.2% (inactive) |
